Measurements as given in PubChem BioAssay (NCATS).
Calls of active or inactive are those of the source. Calls come from the whole dose curve.

Target: Catechol O-methyltransferase (Homo sapiens) (UniProt P21964)
Test: Confirmatory Screen for Target Class Profiling of Small Molecule Inhibitors of Methyltransferases (AID 1745852); for activity change, negative = inhibition: % is set by controls: 0 for no effect and ±100 for the full control effect
Conditions: MTase-Glo luminescence, SAH detection, recombinant enzyme; measured here: COMT max response; stronger effect = lower value
Potency is the fitted concentration of half-maximal effect.

Chain of Catechol O-methyltransferase (Homo sapiens) (P21964 whole entry, looked up): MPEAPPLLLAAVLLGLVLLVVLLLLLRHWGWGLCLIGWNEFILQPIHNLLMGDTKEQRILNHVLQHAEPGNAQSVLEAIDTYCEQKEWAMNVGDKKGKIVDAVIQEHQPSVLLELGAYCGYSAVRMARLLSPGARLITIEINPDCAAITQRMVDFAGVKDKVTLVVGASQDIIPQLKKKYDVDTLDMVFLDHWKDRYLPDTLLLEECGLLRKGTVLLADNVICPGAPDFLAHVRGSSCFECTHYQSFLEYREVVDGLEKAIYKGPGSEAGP

SMILES | activity [%]
CCCCCCCOc1cc2c(cc1/C(C)=C/c1ccc(C(=O)O)cc1)C(C)(C)CCS2(=O)=O | -11.5
COc1cc2c(cc1-c1c(C)noc1C)ncc1[nH]c(=O)n(C(C)c3ccccn3)c12 (centres undefined) | -17.8
CCC(CC)C(c1ccc(Nc2nc3ccccc3s2)cc1)n1cncn1 (centres undefined) | -3.56
COc1cc2c(NC3CCN(C(C)C)CC3)nc(N3CCC(F)(F)CC3)nc2cc1OCCCN1CCCC1 | -11.2
Fc1ccc(N2CCCCC2)c(NC(=S)c2ccncc2)c1 | -6
c1cc(NC2CCNCC2)nc(-c2cnc3ccccn23)c1 | -7.29
Cc1cn(CCN2CCN(c3ccccc3-c3cc(C#N)cc(C(=O)NCCCN4CCCC4)c3)CC2)c2ccccc12 | 3.99
Cc1cc2c(N3CCCC3)nc(N3CCCC3)nc2n1C | -23.9
Cc1cc(N2CCOCC2)ccc1Nc1nc(NC2CCCCC2)c2[nH]cnc2n1 | -13.2
COc1ccc(N(C(=O)Nc2c(C)cccc2C)c2cc(Nc3ccc(N4CCN(C)CC4)cc3)ncn2)c(OC)c1 | -5.96
N#C/C(=C1\Nc2ccccc2S1)c1ccnc(NCCc2cccnc2)n1 | -23.6
Cc1ccc(CNc2ncnc3ccc(-c4ccc(CO)o4)cc23)o1 | -5.85
CCCCCc1ccc(/C=C/C(=O)Nc2cc(Cl)ccc2C(=O)O)cc1 | -6.7
C=CC(=O)Nc1ccc(CN2C(=O)N(c3cc(OC)cc(OC)c3)Cc3cnc(Nc4ccc(N5CCN(C)CC5)cc4)nc32)cc1 | -18.9
Cc1ccc(C)c(-c2cc(C(F)(F)F)nn2-c2ccc(S(N)(=O)=O)cc2)c1 | -7.64
COc1ccc2nc3n[nH]c(C)c3c(NCCOCCO)c2c1 | -59.3
COc1cc2c(cc1OC)CN(C(=O)/C=C/c1c(-c3ccccc3)n(C)c3ncccc13)CC2 | -6.33

Target: Guanidinoacetate N-methyltransferase (Homo sapiens) (UniProt Q14353)
Test: as above
Conditions: MTase-Glo luminescence, SAH detection, recombinant enzyme; activity change, negative = inhibition: at 57.3 µM (top of the series) unless noted; series mostly up to 57.3 µM

SMILES | Potency | activity change, negative = inhibition [%]
CCCCCCCOc1cc2c(cc1/C(C)=C/c1ccc(C(=O)O)cc1)C(C)(C)CCS2(=O)=O | 27.1 µM (active) | –
COc1cc2c(cc1-c1c(C)noc1C)ncc1[nH]c(=O)n(C(C)c3ccccn3)c12 (centres undefined) | – | 3.12
CCC(CC)C(c1ccc(Nc2nc3ccccc3s2)cc1)n1cncn1 (centres undefined) | – | -4.47
COc1cc2c(NC3CCN(C(C)C)CC3)nc(N3CCC(F)(F)CC3)nc2cc1OCCCN1CCCC1 | – | -0.0366
Fc1ccc(N2CCCCC2)c(NC(=S)c2ccncc2)c1 | – | 2.26
c1cc(NC2CCNCC2)nc(-c2cnc3ccccn23)c1 | – | -7.64
Cc1cn(CCN2CCN(c3ccccc3-c3cc(C#N)cc(C(=O)NCCCN4CCCC4)c3)CC2)c2ccccc12 | – | 10.2
Cc1cc2c(N3CCCC3)nc(N3CCCC3)nc2n1C | 24.1 µM (active) | –
Cc1cc(N2CCOCC2)ccc1Nc1nc(NC2CCCCC2)c2[nH]cnc2n1 | – | -8.72
COc1ccc(N(C(=O)Nc2c(C)cccc2C)c2cc(Nc3ccc(N4CCN(C)CC4)cc3)ncn2)c(OC)c1 | – | 0
N#C/C(=C1\Nc2ccccc2S1)c1ccnc(NCCc2cccnc2)n1 | 15.2 µM (active) | –
Cc1ccc(CNc2ncnc3ccc(-c4ccc(CO)o4)cc23)o1 | – | -1.25
CCCCCc1ccc(/C=C/C(=O)Nc2cc(Cl)ccc2C(=O)O)cc1 | 42.9 µM (active) | –
C=CC(=O)Nc1ccc(CN2C(=O)N(c3cc(OC)cc(OC)c3)Cc3cnc(Nc4ccc(N5CCN(C)CC5)cc4)nc32)cc1 | – | -0.849
Cc1ccc(C)c(-c2cc(C(F)(F)F)nn2-c2ccc(S(N)(=O)=O)cc2)c1 | – | -5.49
COc1ccc2nc3n[nH]c(C)c3c(NCCOCCO)c2c1 | 27.1 µM (active) | –
COc1cc2c(cc1OC)CN(C(=O)/C=C/c1c(-c3ccccc3)n(C)c3ncccc13)CC2 | – | -4.03
